# Active and inactive are the calls of the source. The calls were made as follows: active = hit-call score of the fitted dose curve at least 0.9, where 1 is the maximum; inactive = score below 0.9.
# Legend:
# Details in all cases: mRNA level, 48 h; actives raise or lower the signal
# [1] = read-out: ABC Transporter (ABCB11), ABCB11 (gene 8647); assay: LTEA_HepaRG_ABCB11: Life Technologies and Expression Analysis (LTEA) Assay for ABC Transporter (ABCB11) using HepaRG (AID 2283463)
# Procedure, shortened: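 HepaRG, 48 h exposure, 8-pt half-log CRC top 100 uM, 0.5% DMSO vehicle, duplicates. Readout: TaqMan qRT-PCR of ABCB11 mRNA, housekeeping-normalized (ACTB/GAPDH/POLR2A). Bidirectional fit vs DMSO baseline.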
# [2] = read-out: ABC Transporter (ABCC2), ABCC2 (gene 1244); assay: LTEA_HepaRG_ABCC2: Life Technologies and Expression Analysis (LTEA) Assay for ABC Transporter (ABCC2) using HepaRG (AID 2283464)
# Procedure, shortened: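 Gene expression of ABCC2 was determined by qRT-PCR in HepaRG cells exposed 48 h to chemicals (highest 100 uM, half-log dilutions). Activity was fitted in both directions relative to 0.5% DMSO vehicle.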
# [3] = read-out: Broad substrate specificity ATP-binding cassette transporter ABCG2 (Homo sapiens) (UniProt Q9UNQ0); assay: LTEA_HepaRG_ABCG2: Life Technologies and Expression Analysis (LTEA) Assay for ABC Transporter (ABCG2) using HepaRG (AID 2283465)
# Procedure, shortened: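 HepaRG, 48 h exposure, 8-pt half-log series from 100 uM, 0.5% DMSO vehicle, duplicates. Readout: ABCG2 transcript by qRT-PCR (Fluidigm array), housekeeping-normalized; bidirectional curve fit relative to DMSO baseline.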
# [4] = read-out: ATP-citrate lyase (ACLY), ACLY (gene 47); assay: LTEA_HepaRG_ACLY: Life Technologies and Expression Analysis (LTEA) Assay for ATP-citrate lyase (ACLY) using HepaRG (AID 2283466)
# Procedure, shortened: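 qRT-PCR readout of ACLY transcript after 48 h chemical treatment of HepaRG cells; expression normalized to three housekeeping genes. Eight-point half-log series, highest 100 uM, 0.5% DMSO vehicle. Gain or loss fitted against DMSO baseline.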
# [5] = read-out: Peroxisomal acyl-coenzyme A oxidase 1 (ACOX1) gene, ACOX1 (gene 51); assay: LTEA_HepaRG_ACOX1: Life Technologies and Expression Analysis (LTEA) Assay for Peroxisomal acyl-coenzyme A oxidase 1 (ACOX1) gene using HepaRG (AID 2283467)
# Procedure, shortened: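 HepaRG, 48 h chemical exposure, 8-pt half-log series from 100 uM top, 0.5% DMSO vehicle, duplicates. Readout: ACOX1 mRNA by Fluidigm qRT-PCR, housekeeping-normalized; bidirectional fit vs DMSO baseline.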
# [6] = read-out: Alkaline Phosphatase, Placental (ALPP) gene, ALPP (gene 250); assay: LTEA_HepaRG_ALPP: Life Technologies and Expression Analysis (LTEA) Assay for Alkaline Phosphatase, Placental (ALPP) gene using HepaRG (AID 2283468);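 as to AC50: differentiated human HepaRG liver cells in serum-free induction medium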
# Procedure, shortened: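 Expression of ALPP was quantified by qRT-PCR against three housekeeping genes in human HepaRG cultures treated for 48 h with an eight-point concentration series up to 100 uM. Activity in either direction was fitted relative to 0.5% DMSO.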
# [7] = read-out: Bcl-2 (BAD) gene, BAD (gene 572); assay: LTEA_HepaRG_BAD: Life Technologies and Expression Analysis (LTEA) Assay for Bcl-2 (BAD) gene using HepaRG (AID 2283469)
# Procedure, shortened: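 HepaRG, 48 h exposure, 8-pt half-log curve from 100 uM in 0.5% DMSO, duplicates. Readout: TaqMan qRT-PCR for BAD mRNA, housekeeping-normalised (ACTB/GAPDH/POLR2A); gain or loss fitted against DMSO baseline.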
# [8] = read-out: Bcl-2 (BAX) gene, BAX (gene 581); assay: LTEA_HepaRG_BAX: Life Technologies and Expression Analysis (LTEA) Assay for Bcl-2 (BAX) gene using HepaRG (AID 2283470)
# Procedure, shortened: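 qRT-PCR read-out of BAX mRNA, normalized to three housekeeping genes, after 48 h chemical exposure of human HepaRG cells in serum-free induction medium; eight-point half-log series, top 100 uM, 0.5% DMSO vehicle; bidirectional fit versus DMSO.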
# [9] = read-out: adenosine kinase (ADK) gene, ADK (gene 132); assay: LTEA_HepaRG_ADK: Life Technologies and Expression Analysis (LTEA) Assay for adenosine kinase (ADK) gene using HepaRG (AID 2283471)
# Procedure, shortened: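 Read-out is ADK transcript level measured by qRT-PCR and normalised to three housekeeping genes. Cells are human HepaRG, dosed for 48 h at up to 100 uM in 0.5% DMSO. Gain or loss of signal is fitted against DMSO controls.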
# [10] = read-out: Apoptosis regulator Bcl-2 (Homo sapiens) (UniProt P10415); assay: LTEA_HepaRG_BCL2: Life Technologies and Expression Analysis (LTEA) Assay for Bcl-2 gene using HepaRG (AID 2283475)
# Procedure, shortened: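 qRT-PCR read-out (Fluidigm TaqMan) of BCL2 transcript, normalised to three housekeeping genes, after 48 h chemical exposure of HepaRG cells; 8-point half-log series, top 100 uM, 0.5% DMSO vehicle. Gain or loss of signal fitted relative to DMSO baseline.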
# [11] = read-out: Bcl-2 (BID) gene, BID (gene 637); assay: LTEA_HepaRG_BID: Life Technologies and Expression Analysis (LTEA) Assay for Bcl-2 (BID) gene using HepaRG (AID 2283476)
# Procedure, shortened: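 HepaRG, 48 h exposure, 8-pt half-log series, top 100 uM, 0.5% DMSO vehicle, duplicates. Readout: BID mRNA by TaqMan qRT-PCR; housekeeping-normalized; bidirectional curve fit vs DMSO baseline.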
# Caspase-3 (Homo sapiens) = Caspase-3 (Homo sapiens) (UniProt P42574); assay: LTEA_HepaRG_CASP3: Life Technologies and Expression Analysis (LTEA) Assay for cysteine-aspartic acid protease (CASP3) using HepaRG (AID 2283477)
# Chain of Caspase-3 (Homo sapiens) (P42574 whole entry, looked up): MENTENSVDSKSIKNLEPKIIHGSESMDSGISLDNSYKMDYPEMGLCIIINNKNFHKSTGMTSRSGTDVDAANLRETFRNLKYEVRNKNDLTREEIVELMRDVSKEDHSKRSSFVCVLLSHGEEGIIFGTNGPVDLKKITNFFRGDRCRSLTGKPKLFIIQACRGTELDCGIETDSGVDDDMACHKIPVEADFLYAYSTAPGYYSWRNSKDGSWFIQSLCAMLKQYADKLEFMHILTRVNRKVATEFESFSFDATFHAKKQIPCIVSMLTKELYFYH
# Procedure, shortened: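 In HepaRG liver cells dosed for 48 h at up to 100 uM (eight-point, duplicate), CASP3 expression changes are scored by qRT-PCR. Activity is fitted in both directions with 0.5% DMSO as baseline.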
# [12] = read-out: Cytochrome P450 (CYP24A1), CYP24A1 (gene 1591); assay: LTEA_HepaRG_CYP24A1: Life Technologies and Expression Analysis (LTEA) Assay for Cytochrome P450 (CYP24A1) using HepaRG (AID 2283478)
# Procedure, shortened: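 Human liver HepaRG cultures receive each chemical for 48 h across an eight-point half-log series topping at 100 uM in 0.5% DMSO. Induction or suppression of CYP24A1 mRNA is scored relative to vehicle after housekeeping-gene normalization.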
# [13] = read-out: cysteine-aspartic acid protease (CASP8), CASP8 (gene 841); assay: LTEA_HepaRG_CASP8: Life Technologies and Expression Analysis (LTEA) Assay for cysteine-aspartic acid protease (CASP8) using HepaRG (AID 2283480)
# Procedure, shortened: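 qRT-PCR readout of CASP8 mRNA, normalized to three housekeeping genes, after 48 h chemical exposure of HepaRG cells; 8-point half-log series, top 100 uM, 0.5% DMSO vehicle. Bidirectional curve fitting against DMSO baseline.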
# [14] = read-out: Cytochrome P450 2C19 (Homo sapiens) (UniProt P33261); assay: LTEA_HepaRG_CYP2C19: Life Technologies and Expression Analysis (LTEA) Assay for CYP2C19 using HepaRG (AID 2283482)
# Procedure, shortened: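 Human HepaRG liver cells received test chemicals for 48 h (highest 100 uM, half-log dilutions in 0.5% DMSO). CYP2C19 mRNA induction or loss is read by multiplexed qRT-PCR and fitted in both directions versus vehicle.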
# BCL2L11 (gene 10018) = assay: LTEA_HepaRG_BCL2L11: Life Technologies and Expression Analysis (LTEA) Assay for Bcl-2 (BCL2L11) gene using HepaRG (AID 2283473)
# Procedure, shortened: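 Cells were plated, cultured 48 h, switched to serum-free induction medium, then dosed in duplicate for 48 h at eight half-log concentrations up to 100 uM. Lysates underwent RNA isolation and TaqMan qRT-PCR; gain or loss versus DMSO was fitted.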
# [15] = read-out: Cytochrome P450 (CYP1A2), CYP1A2 (gene 1544); assay: LTEA_HepaRG_CYP1A2: Life Technologies and Expression Analysis (LTEA) Assay for Cytochrome P450 (CYP1A2) using HepaRG (AID 2283479)
# Procedure, shortened: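 Assesses CYP1A2 mRNA in human HepaRG liver cells after 48 h chemical exposure at up to 100 uM. Values come from qRT-PCR with bidirectional curve fitting relative to DMSO.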
# [16] = read-out: Alpha-fetoprotein (AFP) gene, AFP (gene 174); assay: LTEA_HepaRG_AFP: Life Technologies and Expression Analysis (LTEA) Assay for Alpha-fetoprotein (AFP) gene using HepaRG (AID 2283472)
# Procedure, shortened: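 qRT-PCR (Fluidigm TaqMan) readout of AFP transcript, normalized to three housekeeping genes, fitted bidirectionally against 0.5% DMSO baseline. HepaRG cells received chemicals for 48 h in serum-free induction medium, top concentration 100 uM, half-log steps.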
# [17] = read-out: Cytochrome P450 (CYP2B6), CYP2B6 (gene 1555); assay: LTEA_HepaRG_CYP2B6: Life Technologies and Expression Analysis (LTEA) Assay for Cytochrome P450 (CYP2B6) using HepaRG (AID 2283481)
# Procedure, shortened: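 Using 48 h treatment of HepaRG cells in serum-free induction medium, concentrations spanned half-log steps from 100 uM in 0.5% DMSO vehicle. CYP2B6 mRNA induction or loss is scored by qRT-PCR against DMSO.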
# [18] = read-out: Apolipoprotein A-V (APOA5) gene, APOA5 (gene 116519); assay: LTEA_HepaRG_APOA5: Life Technologies and Expression Analysis (LTEA) Assay for Apolipoprotein A-V (APOA5) gene using HepaRG (AID 2283474)
# Procedure, shortened: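 Human liver HepaRG cells are treated 48 h with test chemicals (100 uM top, half-log dilutions, 0.5% DMSO). APOA5 mRNA induction or loss is measured by qRT-PCR relative to vehicle.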
# Chain of Cytochrome P450 2C19 (Homo sapiens) (P33261 whole entry, looked up): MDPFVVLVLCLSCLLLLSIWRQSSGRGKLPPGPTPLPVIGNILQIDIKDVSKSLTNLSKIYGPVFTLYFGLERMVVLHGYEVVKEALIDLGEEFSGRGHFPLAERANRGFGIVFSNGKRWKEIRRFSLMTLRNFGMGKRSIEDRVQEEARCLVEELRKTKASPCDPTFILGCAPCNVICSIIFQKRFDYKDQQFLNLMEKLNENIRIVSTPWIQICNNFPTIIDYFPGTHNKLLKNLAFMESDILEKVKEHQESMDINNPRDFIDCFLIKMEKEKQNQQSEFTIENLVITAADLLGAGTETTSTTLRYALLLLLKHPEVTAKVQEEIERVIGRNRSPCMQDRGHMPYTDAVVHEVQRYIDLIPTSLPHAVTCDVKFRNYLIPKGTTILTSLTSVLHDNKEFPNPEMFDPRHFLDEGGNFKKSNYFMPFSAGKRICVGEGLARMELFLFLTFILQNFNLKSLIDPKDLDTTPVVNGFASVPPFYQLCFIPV
# Chain of Broad substrate specificity ATP-binding cassette transporter ABCG2 (Homo sapiens) (Q9UNQ0 whole entry, looked up): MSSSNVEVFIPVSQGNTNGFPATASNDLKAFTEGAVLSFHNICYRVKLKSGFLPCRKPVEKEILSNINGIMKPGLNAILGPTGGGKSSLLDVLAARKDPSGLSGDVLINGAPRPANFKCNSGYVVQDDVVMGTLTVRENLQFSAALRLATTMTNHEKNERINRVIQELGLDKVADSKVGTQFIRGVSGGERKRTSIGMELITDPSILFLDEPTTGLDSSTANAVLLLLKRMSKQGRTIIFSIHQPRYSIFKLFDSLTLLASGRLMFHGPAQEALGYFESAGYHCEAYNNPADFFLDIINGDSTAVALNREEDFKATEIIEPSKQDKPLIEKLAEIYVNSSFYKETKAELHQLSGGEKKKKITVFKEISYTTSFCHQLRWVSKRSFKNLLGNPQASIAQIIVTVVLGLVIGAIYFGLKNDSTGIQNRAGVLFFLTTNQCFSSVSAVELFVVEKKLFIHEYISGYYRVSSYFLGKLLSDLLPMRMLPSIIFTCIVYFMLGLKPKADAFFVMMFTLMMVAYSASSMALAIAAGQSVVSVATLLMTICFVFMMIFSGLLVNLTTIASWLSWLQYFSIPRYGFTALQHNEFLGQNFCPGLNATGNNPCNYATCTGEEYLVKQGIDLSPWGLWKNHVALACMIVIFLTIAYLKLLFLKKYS
# Chain of Apoptosis regulator Bcl-2 (Homo sapiens) (P10415 whole entry, looked up): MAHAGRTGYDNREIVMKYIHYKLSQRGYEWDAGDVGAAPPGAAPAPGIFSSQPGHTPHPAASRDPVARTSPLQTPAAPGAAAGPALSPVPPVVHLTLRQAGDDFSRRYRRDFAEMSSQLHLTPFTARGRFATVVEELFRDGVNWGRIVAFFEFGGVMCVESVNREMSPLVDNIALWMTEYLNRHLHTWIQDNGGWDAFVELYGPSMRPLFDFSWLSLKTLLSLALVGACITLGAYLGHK
smiles,measurement,setting,value
CN(C)CCCN(C)CCCN(C)C,outcome,[1],inactive
same,outcome,[2],inactive
same,outcome,[3],inactive
same,outcome,[4],inactive
same,outcome,[5],inactive
same,outcome,[6],inactive
same,outcome,[7],inactive
same,outcome,[8],inactive
same,outcome,[9],inactive
same,outcome,[10],inactive
same,outcome,[11],inactive
same,outcome,Caspase-3 (Homo sapiens),inactive
same,outcome,[12],inactive
same,outcome,[13],inactive
same,outcome,[14],inactive
CC(=O)O[C@]1(C(C)=O)CC[C@H]2[C@@H]3C=C(Cl)C4=CC(=O)[C@@H]5C[C@@H]5[C@]4(C)[C@H]3CC[C@@]21C,outcome,[1],inactive
same,AC50,[2],50 µM (active)
same,outcome,[3],inactive
same,outcome,[4],inactive
same,AC50,[5],29.2 µM (active)
same,outcome,[6],inactive
same,outcome,[7],inactive
same,AC50,[8],50 µM (active)
same,outcome,[9],inactive
same,outcome,BCL2L11 (gene 10018),inactive
same,outcome,[10],inactive
same,outcome,[11],inactive
same,outcome,Caspase-3 (Homo sapiens),inactive
same,AC50,[12],0.00316 µM (active)
same,AC50,[15],78.7 µM (active)
same,outcome,[13],inactive
same,AC50,[14],63.5 µM (active)
COC(=O)[C@H]1[C@H]2C[C@@H]3c4[nH]c5cc(OC)ccc5c4CCN3C[C@H]2C[C@@H](OC(=O)c2cc(OC)c(OC)c(OC)c2)[C@@H]1OC,AC50,[1],31.4 µM (active)
same,AC50,[2],67.4 µM (active)
same,outcome,[3],inactive
same,AC50,[5],42.2 µM (active)
same,AC50,[6],25.9 µM (active)
same,outcome,[7],inactive
same,outcome,[8],inactive
same,outcome,[9],inactive
same,AC50,[16],60.8 µM (active)
same,outcome,BCL2L11 (gene 10018),inactive
same,AC50,[10],42.2 µM (active)
same,outcome,[11],inactive
same,outcome,Caspase-3 (Homo sapiens),inactive
same,outcome,[12],inactive
same,AC50,[15],9.74 µM (active)
same,outcome,[13],inactive
same,AC50,[17],61.7 µM (active)
same,AC50,[14],63.4 µM (active)
Cc1cc(Cc2ccc(N)c(C)c2)ccc1N,outcome,[1],inactive
same,AC50,[2],50 µM (active)
same,outcome,[3],inactive
same,outcome,[4],inactive
same,outcome,[5],inactive
same,outcome,[6],inactive
same,outcome,[7],inactive
same,outcome,[8],inactive
same,outcome,[9],inactive
same,outcome,BCL2L11 (gene 10018),inactive
same,outcome,[10],inactive
same,outcome,[11],inactive
same,outcome,Caspase-3 (Homo sapiens),inactive
same,outcome,[12],inactive
same,AC50,[15],50 µM (active)
same,outcome,[13],inactive
same,AC50,[14],11.5 µM (active)
O=C1O[C@H]([C@H](O)CO)C(O)=C1O,outcome,[1],inactive
same,outcome,[2],inactive
same,outcome,[3],inactive
same,outcome,[5],inactive
same,outcome,[6],inactive
same,outcome,[7],inactive
same,outcome,[8],inactive
same,outcome,[9],inactive
same,outcome,[10],inactive
same,outcome,[11],inactive
same,outcome,Caspase-3 (Homo sapiens),inactive
same,outcome,[12],inactive
same,outcome,[13],inactive
same,outcome,[17],inactive
same,outcome,[14],inactive
CC(C)c1cccc(C(C)C)c1,outcome,[2],inactive
same,outcome,[3],inactive
same,outcome,[4],inactive
same,outcome,[5],inactive
same,outcome,[6],inactive
same,outcome,[7],inactive
same,outcome,[8],inactive
same,outcome,[9],inactive
same,outcome,[18],inactive
same,outcome,[10],inactive
same,outcome,[11],inactive
same,outcome,Caspase-3 (Homo sapiens),inactive
same,outcome,[15],inactive
same,outcome,[13],inactive
same,outcome,[14],inactive
CC(COCC(C)OC(=O)c1ccccc1)OC(=O)c1ccccc1 (centres undefined),outcome,[1],inactive
same,outcome,[2],inactive
same,outcome,[3],inactive
same,outcome,[4],inactive
same,outcome,[6],inactive
same,outcome,[7],inactive
same,outcome,[8],inactive
same,outcome,[9],inactive
same,outcome,[16],inactive
same,outcome,[18],inactive
same,outcome,[10],inactive
same,outcome,[11],inactive
same,outcome,Caspase-3 (Homo sapiens),inactive
same,outcome,[12],inactive
same,outcome,[15],inactive
same,outcome,[13],inactive
same,outcome,[14],inactive
Cc1c(C)c2c(c(C)c1O)CCC(C)(COc1ccc(CC3SC(=O)NC3=O)cc1)O2 (centres undefined),AC50,[1],15.8 µM (active)
same,AC50,[2],93.7 µM (active)
same,outcome,[3],inactive
same,outcome,[4],inactive
same,AC50,[5],97.6 µM (active)
same,AC50,[6],15.8 µM (active)
same,outcome,[7],inactive
same,AC50,[8],29.6 µM (active)
same,outcome,[9],inactive
same,outcome,[10],inactive
same,outcome,[11],inactive
same,outcome,Caspase-3 (Homo sapiens),inactive
same,outcome,[12],inactive
same,outcome,[13],inactive
same,AC50,[17],26.4 µM (active)

# Source: PubChem BioAssay (EPA / NIEHS)
